Only some compounds are listed: those with a hit (about 2.8% of all), similar ones and a draw of the others.
KCNH2 3.1 inh: blocks the human KCNH2 3.1 channel isoform. AID 720553. actives 0.95% (n = 340,000). U2OS KCNH2 3.1, thallium flux FluxOr; stronger effect = lower value. activity change, % (tested at about 1.8 µM);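 active = maximum activity change below -70%; inconclusive = maximum activity change from -70% to -50%; inactive = maximum activity change above -50%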;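 note: thallium influx rate constant from kinetic fluorescence after stimulation buffer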
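FluxOr-based Tl+ influx in U2OS cells transduced with KCNH2 3.1 virus; rate constants normalized to DMSO controls.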
GLP-1R inv ag: GLP-1 receptor (human) inverse agonism. P43220. actives 1.6% (n = 410,000). HEK293 GLP-1R CRE-luciferase, luminescence, 24 h; GLP-1R form is constitutively active. Potency, µM (titrated, usually from 38.3 µM), actives largely listed as inhibitors; note: nearly all actives have a fitted effect of over 55% in size
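qHTS in 1536-well format: reporter HEK293 cells expressing constitutive GLP-1R activity in DMEM + 10% Nu serum, 24 hr with compounds at 37 deg C, luminescence read after 12 min with detection reagent.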
GLP-1R agonist: GLP-1 receptor (human) agonism | P43220 | HEK293 GLP-1R CRE-luciferase, luminescence, 4-6 h; cells express a hypersensitive GLP-1R form | Potency, µM (doses to about 45.6 µM), most hits filed as activators | actives 0.007% (n = 380,000) | AID 624172
GLS inh: glutaminase GLS (human) inhibition. AID 624170. O94925. actives 0.21% (n = 410,000). GLS enzymatic activity, qHTS titration. Potency, µM (highest dose often 45.5 µM), actives largely listed as inhibitors
Target sequence (O94925 whole entry, looked up): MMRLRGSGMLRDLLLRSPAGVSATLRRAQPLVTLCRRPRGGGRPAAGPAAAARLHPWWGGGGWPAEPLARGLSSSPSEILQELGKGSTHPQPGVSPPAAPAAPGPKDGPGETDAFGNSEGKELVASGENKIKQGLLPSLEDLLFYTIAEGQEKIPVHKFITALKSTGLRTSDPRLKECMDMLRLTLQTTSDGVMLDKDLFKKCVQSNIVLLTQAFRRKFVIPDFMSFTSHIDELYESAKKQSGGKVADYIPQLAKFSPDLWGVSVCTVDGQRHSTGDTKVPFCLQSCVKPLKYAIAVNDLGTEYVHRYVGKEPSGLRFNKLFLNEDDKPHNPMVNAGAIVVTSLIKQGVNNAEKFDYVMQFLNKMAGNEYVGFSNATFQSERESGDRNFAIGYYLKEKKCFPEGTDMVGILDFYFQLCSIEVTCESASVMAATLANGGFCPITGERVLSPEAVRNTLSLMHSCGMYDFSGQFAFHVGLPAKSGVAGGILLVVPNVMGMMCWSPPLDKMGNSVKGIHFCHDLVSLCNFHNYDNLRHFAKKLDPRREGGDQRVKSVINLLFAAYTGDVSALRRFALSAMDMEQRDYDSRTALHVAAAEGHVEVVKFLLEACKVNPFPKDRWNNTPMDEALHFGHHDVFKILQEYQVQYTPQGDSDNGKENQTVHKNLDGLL
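hKGA in 45 mM KH2PO4 pH 8.2, 0.02% Tween-20 with pin-transferred compounds; 1 mM L-glutamine (stock) plus glutamate oxidase/HRP/Amplex Red coupling added. Fluorescence read initially and after 30 min at RT.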
HEK293 tox: cytotoxic in the GLP-1 receptor inverse agonist counter-screen | actives 0.13% (n = 410,000) | Potency, µM (series often up to 38.3 µM), most hits filed as inhibitors | HEK293 cAMP-luciferase reporter cells, luminescence, 24 h | AID 624418;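 note: loss of luciferase light is scored as toxicity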
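Quantitative HTS format, 1536 wells, 200 cells/uL seeded. Compounds: 23 nL, 24 h, 37 °C. Detection: luciferase reagent, luminescence at 12 min RT; decreased signal taken as cytotoxic.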
hERG WT inh: inhibitors of human wildtype KCNH2 potassium channel | Q12809 | U2OS, BacMam KCNH2, thallium flux FluxOr; stronger effect = lower value | activity change, % at 1.84 µM | actives 0.37% (n = 340,000);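 active = maximum activity change below -70%; inconclusive = maximum activity change between -70% and -50%; inactive = maximum activity change above -50%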
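U2OS cells were transduced with wild-type KCNH2 virus (2.03 x 10^8 / mL) for 4 h at room temperature, then cultured overnight at 37 C. Thallium flux was read with FluxOr dye. Rate constants were normalized to DMSO controls.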
A number is an active result; n = inactive; u = inconclusive; x = not tested or not shown; ! = repeats disagree; [ ] = remark or other dose. Unless noted, calls come from the whole dose curve; as a rule, active = well fitted curve in the direction sought with a large enough effect; inconclusive = small, poorly fitted or top-dose-only effect, or another doubt; inactive = no such curve, though single readings can be large; an effect the other way counts as inactive or inconclusive.

SMILES | KCNH2 3.1 inh | GLP-1R inv ag | GLP-1R agonist | GLS inh | HEK293 tox | hERG WT inh
CCn1c(SCC(=O)NC2CC2)nnc1-c1csc(C)c1 | n | n | n | n | n | n
C[C@H](O)[C@@H]1C(=O)N2CCc3c([nH]c4ccccc34)[C@@H]2C[C@@H]1N(C)C(=O)Nc1cc(Cl)cc(Cl)c1 | n | 10µM | n | n | n | n
Cc1cccc(CN(CC(=O)N/N=C/c2cccs2)S(=O)(=O)c2ccc(Cl)cc2)c1 | n | 8.9µM | n | n | n | n
CCCCc1ccc(NC(=O)Nc2cccnc2)cc1 | n | 7.08µM | n | n | n | n
COc1ccc(C)cc1NC(=O)Cn1cc(S(=O)(=O)Cc2ccccc2Cl)c2ccccc21 | x | u | x | n | n | x
CC(NC(=O)CSc1nc(-c2ccccc2F)nc2cc(=O)[nH]n12)c1nc2ccccc2n1C (centres undefined) | x | n | x | u | n | x
CCOC(=O)c1ccc(N2C(=O)c3n[nH]c(-c4ccco4)c3C2c2ccc([N+](=O)[O-])cc2)cc1 (centres undefined) | n | 7.1µM | n | n | u | n
O=C(NC(=S)NCc1ccccc1)c1cccnc1 | n | n | n | n | n | -77.6
COc1ccc(C)cc1NC(=O)CNC(c1ccccc1)c1ccccc1 | n | u | n | n | n | n
O=C(CCS(=O)(=O)c1ccccc1)N1CCN(c2ccccc2)CC1 | x | n | n | n | n | n
O=C(CSc1nc(Nc2ccccc2)nc(N2CCOCC2)n1)Nc1cccc([N+](=O)[O-])c1 | x | 11µM | n | n | n | n
C#CCN(C(=O)c1cc(COc2ccc(C)c(C)c2)on1)C1CCCCC1 | x | 10µM | n | n | n | n
CCOC(=O)/C(=N\Nc1cc(Cl)ccc1Cl)N1CC(C)OC(C)C1 (centres undefined) | n | n | n | n | n | n
Cc1cccc(N(CC(O)Cn2c3ccccc3c3ccccc32)S(=O)(=O)c2ccc(F)cc2)c1 (centres undefined) | x | 12.6µM | x | n | u | x
Cc1ccn(CC(=O)NC2CCCN(Cc3ccc(CC(C)C)cc3)C2)n1 (centres undefined) | n | u | n | n | n | n
O=C(COc1coc(CN2CCN(c3ccccc3F)CC2)cc1=O)NCC1CCCO1 (centres undefined) | n | n | n | n | n | n
Fc1ccc(N/N=C/c2ccncc2)c(F)c1 | n | 1.4µM | n | n | n | n
Cc1oc(-c2ccc(Cl)cc2)nc1Cn1c(=O)cc(C)c2c(C)nn(-c3ccccc3)c21 | x | n | x | n | n | x
COc1ccc(NC(=O)c2ccc3c(=O)n(-c4ccc(OC)cc4OC)c(=S)[nH]c3c2)c(OC)c1 | n | n[7.66 µM] | n | n | n[7.66 µM] | n
NNC(=O)c1ccc([N+](=O)[O-])c(CS(=O)(=O)c2ccc(Cl)cc2)c1 | -99 | n | n | n | u | n
O=c1c2ccccc2n(Cc2cccc(F)c2)c(=O)n1Cc1ccccc1Cl | x | n | x | n | n | x
O=c1[nH]c2ccccc2n1C1CCCCC1 | n | n | n | n | n | -84
CC(=O)C[C@H](O)CC(=O)[C@@H]1OC(=O)CCCCCc2ccccc21 | n | n | n | n | n | n
CCCCc1c(C)nn(-c2nnc3c4ccccc4n(CC)c3n2)c1C | n | 10µM | n | n | 10µM | n
NC(N)=N/N=C(\N=Nc1ccccc1)c1ccc(Cl)cc1 | n | 10µM | n | n | u | n
SMILES | KCNH2 3.1 inh | GLP-1R inv ag | GLP-1R agonist | GLS inh | HEK293 tox | hERG WT inh
CCOC(=O)c1ccc(N2C(=O)c3n[nH]c(-c4ccco4)c3C2c2ccc(C)cc2)cc1 (centres undefined) | x | u | n | n | u | x
CCC(C(=O)OCC(=O)Nc1cc(C)ccc1OC)c1ccccc1 (centres undefined) | n | 10µM | n | n | n | n
O=C(CN1CCCC1)N/N=C/c1c(O)ccc2ccccc12 | n | 2.8µM | n | n | n | n
COc1cc(C)ccc1OCc1cc(C(=O)NC(c2ccccn2)C(F)(F)F)no1 (centres undefined) | -87 | 13µM | n | n | n | n
CCOc1cc2[nH]c(=O)n(Cc3ccc(C(=O)N4CCN(c5cccc(Cl)c5)CC4)cc3)c(=O)c2cc1OCC | x | n | x | n | n | x
Cc1noc(C)c1COC(=O)CCN1c2ccccc2Sc2ccccc21 | n | 4.5µM | n | n | n | n
CCc1ccc(CNC(=O)c2ccc3c(c2)nc2n3CCCCC2)cc1 | x | n | x | n | n | x
COc1ccc(-n2c(=S)[nH]c3cc(C(=O)Nc4ccc(C)c(F)c4)ccc3c2=O)c(OC)c1 | n | 7.1µM | n | n | n | n
Cc1ccc2occ(CC(=O)N(Cc3ccccc3Cl)C3CCS(=O)(=O)C3)c2c1 (centres undefined) | x | n | x | n | n | x
CCCCCCCn1c(=O)c(C(=O)OC)c(N)c2ccccc21 | n | 11µM | n | n | n | n
O=C(O)c1ccc(N2CCCCC2)cc1O | n | n | n | n | n | n
COC(=O)c1cc2oc3ccccc3c2n1Cc1ccccn1 | n | 4.47µM | n | n | n | n
N#Cc1cn(Cc2ccccc2)c2ccccc12 | n | 11µM | n | n | n | n
Cc1ccc(N2CCN(C(=O)c3ccccc3NC(=O)c3ccccc3C(=O)O)CC2)cc1 | n | n | n | n | n | -71.7
O=C(Cn1cc(SCc2cccc(F)c2)c2ccccc21)N1CCCC1 | x | u | x | n | n | x
Cc1cc(N2CCN(C(c3ccccc3)c3ccccc3)CC2)n2ncnc2n1 | n | 11.2µM | n | n | n | n
Cc1c(Cl)cccc1NC(=O)Cn1c(=O)n(Cc2ccco2)c(=O)c2oc3ccccc3c21 | x | n | x | n | n | x
COc1ccc(S(=O)(=O)N2CCCCCC2)cc1C(=O)N(C)Cc1ccc(F)cc1 | n | u | n | n | n | n
Cc1ccc2c(c1)c(=O)c1ccccc1n2CCCC(=O)Nc1ccc(Cl)c(Cl)c1 | x | n | x | n | n | x
Nc1cccc(C(=O)NCCNC(=O)c2cccc(N)c2)c1 | n | n | n | n | n | n
N#Cc1c(F)cccc1N1CCN(Cc2ccc3c(c2)OCO3)CC1 | n | 11µM | n | n | n | n
Cc1ccc(OCc2nc3ccccc3n2Cc2ccccc2Cl)cc1 | x | 13µM | n | n | n | x
